According to the supplement of paper PMC13380429:

Tested on: Vero E6 infected with SARS-CoV-2
Test: inhibition of SARS-CoV-2 cytopathic effect; higher = more antiviral protection, active = above 15
Settings: 48 h

Measured: inhibition of SARS-CoV-2 cytopathic effect

O=C(CCN1CCN(C(=O)OCc2cc(Cl)cc(Cl)c2)CC1)c1ccc2[nH]c(=O)oc2c1
inactive: 1 nM 3.18% | 8.33 nM 5.29% | 100 nM 2.77% | 833.33 nM 4.56% | 10000 nM 1.71%

C[C@H](CCC(=O)O)[C@H]1CC[C@H]2[C@@H]3C(=O)C[C@@H]4CC(=O)CC[C@]4(C)[C@H]3CC(=O)[C@]12C [dehydrocholate-acid]
inactive: 1 nM -5.5% | 8.33 nM -4.18% | 100 nM -2.25% | 833.33 nM -2.84% | 10000 nM -7.01%

OC(c1ccccc1)(c1ccccc1)C12CC[N+](CCOCc3ccccc3)(CC1)CC2 [umeclidinium]
inactive: 1 nM -0.48% | 8.33 nM 1.77% | 100 nM 0.73% | 833.33 nM 1.46% | 10000 nM 1.64%

CCC(=O)O[C@]1(C(=O)COC(C)=O)CC[C@H]2[C@@H]3C[C@H](C)C4=CC(=O)C=C[C@]4(C)[C@H]3[C@@H](O)C[C@@]21C [methylprednisolone-aceponate]
inactive: 1 nM 1.61% | 8.33 nM 1% | 100 nM 0.19% | 833.33 nM 3.54% | 10000 nM 2.69%

CC[C@H](C)[C@@H]1NC(=O)[C@H](Cc2ccc(OC)cc2)NC(=O)CCCSC[C@@H](C(=O)N2CCC[C@H]2C(=O)N[C@@H](CC(C)C)C(=O)NCC(N)=O)NC(=O)[C@H](CC(N)=O)NC(=O)[C@H](CCC(N)=O)NC1=O [carbetocin]
inactive: 1 nM -1.89% | 8.33 nM 0.45% | 100 nM -1.53% | 833.33 nM 1.22% | 10000 nM -1.25%

CN1CC2c3ccccc3Oc3ccc(Cl)cc3C2C1 (stereo not given) [asenapine]
inactive: 1 nM 1.23% | 8.33 nM -0.6% | 100 nM 1.72% | 833.33 nM -0.01% | 10000 nM 6.35%

COC(=O)C1=C(C)NC(C)=C(C(=O)OC/C=C/c2ccccc2)C1c1cccc([N+](=O)[O-])c1 (stereo not given) [pranidipine]
inactive: 1 nM 1.87% | 8.33 nM 0.47% | 100 nM -0.57% | 833.33 nM 1.4% | 10000 nM 8.67%

O=S(=O)(O)CCS [mesna]
inactive: 1 nM 2.64% | 8.33 nM 4.29% | 100 nM 1.16% | 833.33 nM 5.57% | 10000 nM 0.95%

O=C1[C@H]2CCCC[C@H]2C(=O)N1CCCCN1CCN(c2nsc3ccccc23)CC1 [perospirone]
inactive: 1 nM -1.38% | 8.33 nM 3.93% | 100 nM 3.52% | 833.33 nM 3.58% | 10000 nM -1.69%

O=C1c2ccccc2C(=O)C1c1ccc(Cl)cc1 [chlorindione]
inactive: 1 nM -5.54% | 8.33 nM -6.24% | 100 nM -3.27% | 833.33 nM 0.64% | 10000 nM 0.34%

CCCN(CCC)CCc1cccc2c1CC(=O)N2 [ropinirole]
inactive: 1 nM 0.18% | 8.33 nM -0.55% | 100 nM -1.05% | 833.33 nM 2.2% | 10000 nM -0.98%

COc1cc(OC)c(C(=O)CCCCN2CCC3(CC2)NC(=O)NC3=O)cc1NS(=O)(=O)c1ccc(C(F)(F)F)cc1
inactive: 1 nM 0.4% | 8.33 nM 0.2% | 100 nM -0.19% | 833.33 nM 0.81% | 10000 nM 0.94%

C=CCN1CC[C@]23c4c5ccc(O)c4O[C@H]2[C@@H](OCCOCCOCCOCCOCCOCCOCCOC)CC[C@@]3(O)[C@H]1C5 [naloxegol]
inactive: 1 nM 2.88% | 8.33 nM 0.75% | 100 nM 1.49% | 833.33 nM 0.6% | 10000 nM -1.7%

O=C(Cn1ccnc1[N+](=O)[O-])NCCO [etanidazole]
inactive: 1 nM 0.32% | 8.33 nM 0.33% | 100 nM 4.88% | 833.33 nM -1.27% | 10000 nM -0.88%

CN[C@H](CC(C)C)C(=O)N[C@H]1C(=O)N[C@@H](CC(N)=O)C(=O)N[C@H]2C(=O)N[C@H]3C(=O)N[C@H](C(=O)N[C@H](C(=O)O)c4cc(O)cc(O)c4-c4cc3ccc4O)[C@H](O[C@H]3C[C@](C)(N)[C@@H](O)[C@H](C)O3)c3ccc(c(Cl)c3)Oc3cc2cc(c3O[C@@H]2O[C@H](CO)[C@@H](O)[C@H](O)[C@H]2O[C@H]2C[C@](C)(NCc3ccc(-c4ccc(Cl)cc4)cc3)[C@@H](O)[C@H](C)O2)Oc2ccc(cc2Cl)[C@H]1O [oritavancin]
inactive: 1 nM 2.97% | 8.33 nM 3.58% | 100 nM -0.56% | 833.33 nM 0.82% | 10000 nM 0.93%
